Measured values as given in PubChem BioAssay.
Unmarked numbers belong to inactive results. For part of these data: Results with a measured potency or affinity are listed apart. Calls of active or inactive are those of the source. Unless noted, no rule for the calls is given here.

Columns and labels:
[1] = antimalarial activity against Dd2 strain (AID 2302;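 active = growth inhibition above 50% at the single 2 µM test dose, taken to imply half-maximal potency below 2 µM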;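 also: 0% = DMSO untreated growth and 100% = chloroquine plus artemisinin killed control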); details: P. falciparum Dd2 in RBCs, LDH growth readout, 72 h; at 2 µM; active compounds read high
[2] = human hepatoma cell viability loss – ATP luminescence, cytotoxicity control for P. falciparum antimalarial project, primary screen (AID 2303;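 active = inhibition above 50%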;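 also: 0% = DMSO wells and 100% = digitonin-killed cells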); details: HepG2 viability, 24-48 h, at 10 µM, active compounds read high
[3] = target: L-lactate dehydrogenase (Plasmodium falciparum (isolate CDC / Honduras)) (UniProt Q27743); test: PfLDH activity inhibition – cell lysate, 3D7 strain, counter-screen for P. falciparum growth inhibition project (AID 2304);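 also: 0% = vehicle and 100% = reference inhibitor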; details: P. falciparum 3D7 crude extract, LDH APAD/NBT absorbance; at 2 µM; active compounds read high
[4] = inhibition of 3D7 malaria parasite growth – strain 3D7 (AID 2306);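 also: 0% = DMSO wells and 100% = chloroquine plus artemisinin control wells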; details: P. falciparum 3D7 erythrocytic growth, LDH absorbance, 72 h; at 2 µM; active compounds read high
[5] = target: Calcium-dependent protein kinase 1 (Plasmodium falciparum (isolate 3D7)) (UniProt P62344); test: PfCDPK1 kinase inhibitors, biochemical, TCAMS library (AID 1159585; cut-off not given, nearly all actives have IC50 up to about 0.98 µM;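 also: inhibitors leave more ATP so luminescence rises with inhibition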); details: recombinant PfCDPK1, Kinase-Glo ATP depletion luminescence
[6] = target: Plasmodium falciparum protein kinase 6 (PK6, PF3D7_1337100) (UniProt Q8IDW1); test: PfPK6 kinase inhibitors, biochemical, TCAMS library (AID 1159586); details: recombinant PfPK6, Kinase-Glo ATP depletion luminescence
[7] = target: Protein kinase 7 (PK7), Plasmodium falciparum 3D7 (PF3D7_0213400) (UniProt Q7YTF7); test: inhibition of Plasmodium PK7 catalytic activity – biochemical, TCAMS antimalarial set, Kinase-Glo luminescence (AID 1159587); details: recombinant PfPK7, Kinase-Glo ATP depletion luminescence
[8] = target: Calcium-dependent protein kinase 4 (Plasmodium falciparum (isolate 3D7)) (UniProt Q8IBS5); test: PfCDPK4 kinase inhibitors, biochemical, TCAMS library (AID 1159588; cut-off not given, nearly all actives have IC50 up to about 0.91 µM); details: recombinant PfCDPK4, Kinase-Glo ATP depletion luminescence
Calcium-dependent protein kinase 4 (Plasmodium falciparum (isolate 3D7)), sequence (Q8IBS5 whole entry, looked up): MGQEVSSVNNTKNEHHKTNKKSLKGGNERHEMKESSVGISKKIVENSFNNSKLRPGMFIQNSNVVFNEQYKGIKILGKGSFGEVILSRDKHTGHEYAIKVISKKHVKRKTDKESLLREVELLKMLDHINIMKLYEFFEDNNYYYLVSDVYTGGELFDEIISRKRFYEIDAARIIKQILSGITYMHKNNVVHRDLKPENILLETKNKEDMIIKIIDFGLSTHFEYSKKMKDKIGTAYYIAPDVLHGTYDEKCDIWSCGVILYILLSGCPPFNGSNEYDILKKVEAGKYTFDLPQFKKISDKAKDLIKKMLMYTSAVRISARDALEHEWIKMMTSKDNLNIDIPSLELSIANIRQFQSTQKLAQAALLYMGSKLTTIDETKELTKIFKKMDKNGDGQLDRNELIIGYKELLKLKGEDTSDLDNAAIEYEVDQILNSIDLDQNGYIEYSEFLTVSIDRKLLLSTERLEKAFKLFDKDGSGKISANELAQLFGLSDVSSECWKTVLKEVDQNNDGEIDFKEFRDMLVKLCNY

Protein kinase 7 (PK7), Plasmodium falciparum 3D7 (PF3D7_0213400), sequence (Q7YTF7 1-343): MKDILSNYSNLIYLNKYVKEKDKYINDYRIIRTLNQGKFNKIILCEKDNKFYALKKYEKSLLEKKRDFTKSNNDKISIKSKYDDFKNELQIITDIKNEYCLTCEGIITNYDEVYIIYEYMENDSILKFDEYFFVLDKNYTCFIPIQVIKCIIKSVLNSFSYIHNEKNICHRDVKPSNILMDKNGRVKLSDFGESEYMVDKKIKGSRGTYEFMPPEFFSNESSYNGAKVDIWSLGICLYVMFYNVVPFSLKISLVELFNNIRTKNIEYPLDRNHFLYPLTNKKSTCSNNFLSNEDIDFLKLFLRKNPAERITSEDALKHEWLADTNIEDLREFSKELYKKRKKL
Calcium-dependent protein kinase 1 (Plasmodium falciparum (isolate 3D7)), sequence (P62344 whole entry, looked up): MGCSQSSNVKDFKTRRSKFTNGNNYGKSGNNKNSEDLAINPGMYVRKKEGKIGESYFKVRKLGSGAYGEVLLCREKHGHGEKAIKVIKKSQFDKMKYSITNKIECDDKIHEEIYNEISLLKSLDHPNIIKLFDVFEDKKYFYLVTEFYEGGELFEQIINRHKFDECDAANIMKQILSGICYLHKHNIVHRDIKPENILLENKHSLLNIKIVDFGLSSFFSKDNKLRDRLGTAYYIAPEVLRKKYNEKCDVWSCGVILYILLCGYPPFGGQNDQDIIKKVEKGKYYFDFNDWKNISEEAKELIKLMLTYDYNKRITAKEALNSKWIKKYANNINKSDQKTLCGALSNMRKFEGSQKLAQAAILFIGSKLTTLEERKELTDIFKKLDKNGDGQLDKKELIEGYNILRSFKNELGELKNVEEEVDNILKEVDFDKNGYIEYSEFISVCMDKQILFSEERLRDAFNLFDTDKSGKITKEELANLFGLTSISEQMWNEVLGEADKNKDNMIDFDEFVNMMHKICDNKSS
L-lactate dehydrogenase (Plasmodium falciparum (isolate CDC / Honduras)), sequence (Q27743 whole entry, looked up): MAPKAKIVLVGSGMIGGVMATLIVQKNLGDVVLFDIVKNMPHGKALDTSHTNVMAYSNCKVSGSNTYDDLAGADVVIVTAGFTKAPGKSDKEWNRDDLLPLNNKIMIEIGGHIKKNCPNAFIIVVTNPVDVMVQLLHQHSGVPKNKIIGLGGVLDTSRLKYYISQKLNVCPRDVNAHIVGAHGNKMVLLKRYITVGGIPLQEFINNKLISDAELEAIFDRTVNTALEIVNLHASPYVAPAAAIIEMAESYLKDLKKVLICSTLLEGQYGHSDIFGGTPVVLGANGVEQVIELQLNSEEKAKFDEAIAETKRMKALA
Plasmodium falciparum protein kinase 6 (PK6, PF3D7_1337100), sequence (Q8IDW1 1-305): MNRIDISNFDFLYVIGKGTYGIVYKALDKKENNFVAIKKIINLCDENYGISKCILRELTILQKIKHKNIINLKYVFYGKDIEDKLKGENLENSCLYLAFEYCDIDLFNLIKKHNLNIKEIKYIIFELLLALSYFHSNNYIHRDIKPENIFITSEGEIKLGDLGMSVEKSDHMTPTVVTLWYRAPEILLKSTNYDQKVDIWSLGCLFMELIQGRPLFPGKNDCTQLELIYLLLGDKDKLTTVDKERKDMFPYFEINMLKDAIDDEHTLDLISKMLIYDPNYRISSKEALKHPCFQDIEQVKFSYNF

CC1c2cccc(O)c2CCN1CCc1ccc(Cl)c(Cl)c1 (stereo not drawn)
growth inhibition [1]: 99% (active) | inhibition [2]: 18% | inhibition [3]: -1% | growth inhibition [4]: 102% (active) | outcome [5]: inactive | outcome [6]: inactive | outcome [7]: inactive | outcome [8]: inactive

Cc1cc(N(C)C2CCN(C)C2)nc(Nc2ccccc2Cl)n1 (stereo not drawn)
growth inhibition [1]: 84% (active) | inhibition [2]: 1% | inhibition [3]: -1% | growth inhibition [4]: 100% (active) | outcome [5]: inactive | outcome [6]: inactive | outcome [7]: inactive | outcome [8]: inactive

COc1ccc(-c2nc3c4cc(I)ccc4c4ccccc4c3[nH]2)cc1
growth inhibition [1]: 16% | inhibition [2]: 4% | inhibition [3]: -3% | growth inhibition [4]: 96% (active) | outcome [5]: inactive | outcome [6]: inactive | outcome [7]: inactive | outcome [8]: inactive

Clc1ccc2c(NN=Cc3cccs3)ccnc2c1
growth inhibition [1]: 96% (active) | inhibition [2]: -4% | inhibition [3]: 2% | growth inhibition [4]: 100% (active) | outcome [5]: inactive | outcome [6]: inactive | outcome [7]: inactive | outcome [8]: inactive

C[C@@H]1CN(c2ccc3occ(C(=O)Nc4ccc(-c5ccncc5)c(Cl)c4)c3c2)C[C@H](C)N1C
growth inhibition [1]: 96% (active) | inhibition [2]: 14% | inhibition [3]: -4% | growth inhibition [4]: 100% (active) | outcome [5]: inactive | outcome [6]: inactive | outcome [7]: inactive | outcome [8]: inactive

COc1ccccc1C(C)NCC(=O)Nc1cc(C(F)(F)F)ccc1Cl (stereo not drawn)
growth inhibition [1]: 85% (active) | inhibition [2]: 4% | inhibition [3]: -3% | growth inhibition [4]: 97% (active) | outcome [5]: inactive | outcome [6]: inactive | outcome [7]: inactive | outcome [8]: inactive

Cc1ccc(C(=O)Nc2cc(S(=O)(=O)N3CCCC3)ccc2OCC(F)(F)F)cc1
growth inhibition [1]: 3% | inhibition [2]: -2% | inhibition [3]: 3% | growth inhibition [4]: 93% (active) | outcome [5]: inactive | outcome [6]: inactive | outcome [7]: inactive | outcome [8]: inactive

CNC(=O)C(C)N(c1ccc(Cl)cc1)c1nc(C(C)(C)C)cs1 (stereo not drawn)
growth inhibition [1]: 98% (active) | inhibition [2]: 0% | inhibition [3]: 7% | growth inhibition [4]: 99% (active) | outcome [5]: inactive | outcome [6]: inactive | outcome [7]: inactive | outcome [8]: inactive

CCCCC(CC)C(=O)C(NC(=O)[C@H](CSC(c1ccccc1)(c1ccccc1)c1ccccc1)NC(=O)OC(C)(C)C)C(=O)OC (stereo partly drawn)
growth inhibition [1]: 31% | inhibition [2]: 8% | inhibition [3]: 0% | growth inhibition [4]: 88% (active) | outcome [5]: inactive | outcome [6]: inactive | outcome [7]: inactive | outcome [8]: inactive

CC1(C)C(=O)Nc2ccc3c(c21)CC1SC(=O)NN=C31 (stereo not drawn)
growth inhibition [1]: 92% (active) | inhibition [2]: 6% | inhibition [3]: -1% | growth inhibition [4]: 96% (active) | outcome [5]: inactive | outcome [6]: inactive | outcome [7]: inactive | outcome [8]: inactive

O=C(CSc1n[nH]c(-c2ccccc2Br)n1)c1c[nH]c2ccccc12
growth inhibition [1]: 95% (active) | inhibition [2]: 7% | inhibition [3]: -6% | growth inhibition [4]: 100% (active) | outcome [5]: inactive | outcome [6]: inactive | outcome [7]: inactive | outcome [8]: inactive

O=C(/C=C/c1ccc(Cl)c(Cl)c1)NCCCCCCN1CCCN(C(=O)Nc2cc(Cl)cc(Cl)c2)CC1
growth inhibition [1]: 2% | inhibition [2]: 26% | inhibition [3]: -3% | growth inhibition [4]: 98% (active) | outcome [5]: inactive | outcome [6]: inactive | outcome [7]: inactive | outcome [8]: inactive

CN(C)CCC1CCCc2ccc(NC(=O)Nc3cccc(Cl)c3Cl)cc21 (stereo not drawn)
growth inhibition [1]: 11% | inhibition [2]: 44% | inhibition [3]: 5% | growth inhibition [4]: 93% (active) | outcome [5]: inactive | outcome [6]: inactive | outcome [7]: inactive | outcome [8]: inactive

Cc1cccc2[nH]c(-c3ccc(-c4ccc(CN5CCN(CCN6CCOCC6)CC5)cc4)s3)nc12
growth inhibition [1]: 99% (active) | inhibition [2]: 41% | inhibition [3]: 3% | growth inhibition [4]: 100% (active) | outcome [5]: inactive | outcome [6]: inactive | outcome [7]: inactive | outcome [8]: inactive

Cc1[nH]c(C)c(-c2ccc(-c3ccc(OC(F)(F)F)cc3)cc2)c(=O)c1Cl
growth inhibition [1]: 97% (active) | inhibition [2]: 24% | inhibition [3]: 1% | growth inhibition [4]: 98% (active) | outcome [5]: inactive | outcome [6]: inactive | outcome [7]: inactive | outcome [8]: inactive

CN1CCN(CC(=O)Nc2cccc(-c3cccc(-c4nc5ccc(C(F)(F)F)cc5[nH]4)c3)c2)CC1
growth inhibition [1]: 98% (active) | inhibition [2]: 26% | inhibition [3]: 4% | growth inhibition [4]: 101% (active) | outcome [5]: inactive | outcome [6]: inactive | outcome [7]: inactive | outcome [8]: inactive

CC(C)NCc1cccc(-c2ccc(NC(=O)c3ccc(C#N)cc3)cc2)c1
growth inhibition [1]: 8% | inhibition [2]: 15% | inhibition [3]: 3% | growth inhibition [4]: 99% (active) | outcome [5]: inactive | outcome [6]: inactive | outcome [7]: inactive | outcome [8]: inactive

CN(C)CC(=O)NCC(NCCCNc1cc(=O)c2ccccc2[nH]1)c1cc(Br)cc(Br)c1 (stereo not drawn)
growth inhibition [1]: 2% | inhibition [2]: 6% | inhibition [3]: 1% | growth inhibition [4]: 98% (active) | outcome [5]: inactive | outcome [6]: inactive | outcome [7]: inactive | outcome [8]: inactive

O=C(/C=C/c1ccc(Cl)c(Cl)c1)NCCCCCN1CCCN(C(=O)Nc2ccc(Br)cc2)CC1
growth inhibition [1]: -4% | inhibition [2]: 38% | inhibition [3]: 0% | growth inhibition [4]: 99% (active) | outcome [5]: inactive | outcome [6]: inactive | outcome [7]: inactive | outcome [8]: inactive

Cc1[nH]c2ccc(O)cc2c1C1CCN(CCCCCNC(=O)/C=C/c2ccc(Cl)c(Cl)c2)CC1
growth inhibition [1]: 1% | inhibition [2]: 33% | inhibition [3]: 2% | growth inhibition [4]: 101% (active) | outcome [5]: inactive | outcome [6]: inactive | outcome [7]: inactive | outcome [8]: inactive

COc1ccc(Cn2c(N3CCN(S(=O)(=O)c4ccc(OC)cc4)CC3)nc3c2c(=O)n(CC2CC2)c(=O)n3CC2CC2)cc1
growth inhibition [1]: 39% | inhibition [2]: -12% | inhibition [3]: -3% | growth inhibition [4]: 92% (active) | outcome [5]: inactive | outcome [6]: inactive | outcome [7]: inactive | outcome [8]: inactive
